Laboratory results as given in PubChem BioAssay.
“And” between values parts separate entries of the source, which are not always exact repeats. Equal values may be shown once. The source made the active and inactive calls. How the calls were made is not given here.

What follows are compounds tested against Pantothenate synthetase (Mycobacterium tuberculosis (strain ATCC 25618 / H37Rv)) (UniProt P9WIL5) (assay: Recombinant Mtb pantothenate synthetase (PanC) inhibitors, coupled enzyme, confirmatory (AID 375;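 further: 0% = full reaction with vehicle and 100% = no enzyme background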)). Conditions: coupled enzyme assay; at 10 µM, hits give high values.
Sequence of Pantothenate synthetase (Mycobacterium tuberculosis (strain ATCC 25618 / H37Rv)) (P9WIL5 whole entry, looked up): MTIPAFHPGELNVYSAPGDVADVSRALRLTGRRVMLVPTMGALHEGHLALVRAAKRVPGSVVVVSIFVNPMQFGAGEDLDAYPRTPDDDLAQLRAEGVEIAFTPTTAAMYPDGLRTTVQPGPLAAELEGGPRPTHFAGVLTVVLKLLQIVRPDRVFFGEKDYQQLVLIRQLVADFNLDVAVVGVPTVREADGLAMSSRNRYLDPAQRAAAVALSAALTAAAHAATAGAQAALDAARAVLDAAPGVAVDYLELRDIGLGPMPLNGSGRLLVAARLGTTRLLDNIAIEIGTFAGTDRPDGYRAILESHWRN

Structure (SMILES)	inhibition
Cc1nonc1NC(=O)c1ccccc1Br	1% (inactive)
COc1ccc(C(C)N2CC34C=CC(O3)C(C(=O)OCC(C)C)C4C2=O)cc1 (stereo not given)	9% (inactive)
[O-][n+]1c2ccc3nonc3c2nn1-c1ccccc1Cl	0% (inactive)
O=C(CN1CCCN(S(=O)(=O)c2ccc(Br)cc2)CC1)Nc1ccc2c(c1)OCO2	4% (inactive)
Cc1cc(C)c(C)c(S(=O)(=O)Nc2ccc(O)cc2)c1C	10% (inactive)
C=CCNc1oc(-c2cccc3ccccc23)nc1C#N	0% (inactive)
CC(=O)OCC(=O)[C@@]1(O)CC[C@H]2[C@@H]3CCC4=CC(=O)C=C[C@]4(C)[C@@]3(Cl)[C@@H](Cl)C[C@@]21C	0% (inactive)
CCN(CC)CC(=O)Nc1c(C)cccc1C	7% (inactive) and 0% (inactive)
Cn1c(SCC(=O)c2ccc(-c3ccccc3)cc2)nnc1-c1ccco1	2% (inactive)
O=C(CSc1ncnc2ccccc12)N1CCN(c2ccccc2)CC1	0% (inactive)
Cc1cccc(COc2ccc(/C(O)=C3\C(=O)C(=O)N(CCN(C)C)C3c3ccncc3)cc2)c1 (stereo not given)	13% (inactive)
CCC(CCC(=O)Nc1cccc(C(=O)O)c1)C(=O)O (stereo not given)	2% (inactive)
Cc1c(C(=O)Nc2nnc(C(F)(F)F)s2)oc2ccccc12	5% (inactive)
CC(NS(=O)(=O)c1ccccc1)C(c1cccs1)N1CCN(C)CC1 (stereo not given)	4% (inactive)
CC(=O)Nc1ccn(-c2ccccc2)n1	2% (inactive)
CC(Oc1ccc(Cl)cc1Cl)C(=O)Nc1ncccn1 (stereo not given)	0% (inactive)
COC(=O)c1cccc(NC(=O)CSc2nnc(COc3ccccc3)n2C)c1	0% (inactive)
Cc1nc2ccc(N3C(=O)CCC3=O)cc2[nH]1	5% (inactive)
C=CCn1c(SCC(=O)c2cc(C)n(C(C)COC)c2C)nc2sc(C)c(C)c2c1=O (stereo not given)	4% (inactive)
O=C(c1ccc(CSCc2ccccc2F)o1)N1CCN(c2ccc(N3CCOCC3)nn2)CC1	0% (inactive)

Structure (SMILES)	inhibition
COC(=O)c1ccccc1NC(=O)c1ccc(COc2ccccc2)o1	0% (inactive)
CN(C)S(=O)(=O)Nc1ccccc1C(N)=O	0% (inactive)
S=c1[nH]ncn1-c1ccccn1	5% (inactive)
O=C(CCCNS(=O)(=O)c1ccccc1)NCc1ccco1	0% (inactive)
CN(CC(=O)N1CCN(c2ccccn2)CC1)S(=O)(=O)c1ccc2ccccc2c1	0% (inactive)
COc1ccc(-c2ccc(-c3noc(-c4ccccc4)n3)c(OC)n2)cc1	3% (inactive)
CN1CCc2c(sc3c2c(=O)n(-c2ccccc2)c2nnc(SCc4ccc(F)cc4)n32)C1	0% (inactive)
O=C(CCn1c(=O)oc2ccccc21)NCCN1CCc2ccccc2C1	0% (inactive)
CCCNC(=O)CS(=O)(=O)Cc1nc(-c2cccc(OC)c2)oc1C	0% (inactive)
COCCOC(=O)C1=C(N)OC2=C(C(=O)CC(C)(C)C2)C1c1cccnc1 (stereo not given)	0% (inactive)
Cc1cc(NC(=O)c2cnn3c(C(F)F)cc(C4CC4)nc23)no1	0% (inactive)
O=C(Cc1ccc(Br)cc1)N1CCCCCC1	1% (inactive)
CC(=O)Nc1cc2c(nc1C)nc(C)n2Cc1ccc(Br)cc1	0% (inactive)
C=CCn1c(Br)nc2c1c(=O)[nH]c(=O)n2C	0% (inactive)
Cn1nc(C(=O)Nc2cccc(C(F)(F)F)c2)ccc1=O	0% (inactive)
CC1CCCCC1NC(=O)c1ccc(N2CCCC2=O)cc1 (stereo not given)	0% (inactive)
CN1CCN(C(=O)c2ccc(CS(=O)(=O)c3c(Cl)cccc3Cl)o2)CC1	16% (inactive)
COc1ccc(OC)c(-n2nnnc2SCC(=O)NCc2ccc3c(c2)OCO3)c1	0% (inactive)
COC(=O)c1[nH]c(C)c(/C(O)=C2\C(=O)C(=O)N(CCCN3CCOCC3)C2c2ccccn2)c1C (stereo not given)	8% (inactive)
CCc1nnc(NC(=O)C2Cc3ccccc3CN2S(=O)(=O)c2cccs2)s1 (stereo not given)	1% (inactive)
